One assay has as its target Torsin-1A-interacting protein 1 (Homo sapiens) (UniProt Q5JTV8). In words: compound microarray binding of lysate hLAP1 – cell lysate, small-molecule microarray, COS7 lysate, 635/667 nm fluorescence, primary screen (AID 1116). The note with it: 635 nm fluorescence, higher = more signal.
Torsin-1A-interacting protein 1 (Homo sapiens), sequence (Q5JTV8 whole entry, looked up): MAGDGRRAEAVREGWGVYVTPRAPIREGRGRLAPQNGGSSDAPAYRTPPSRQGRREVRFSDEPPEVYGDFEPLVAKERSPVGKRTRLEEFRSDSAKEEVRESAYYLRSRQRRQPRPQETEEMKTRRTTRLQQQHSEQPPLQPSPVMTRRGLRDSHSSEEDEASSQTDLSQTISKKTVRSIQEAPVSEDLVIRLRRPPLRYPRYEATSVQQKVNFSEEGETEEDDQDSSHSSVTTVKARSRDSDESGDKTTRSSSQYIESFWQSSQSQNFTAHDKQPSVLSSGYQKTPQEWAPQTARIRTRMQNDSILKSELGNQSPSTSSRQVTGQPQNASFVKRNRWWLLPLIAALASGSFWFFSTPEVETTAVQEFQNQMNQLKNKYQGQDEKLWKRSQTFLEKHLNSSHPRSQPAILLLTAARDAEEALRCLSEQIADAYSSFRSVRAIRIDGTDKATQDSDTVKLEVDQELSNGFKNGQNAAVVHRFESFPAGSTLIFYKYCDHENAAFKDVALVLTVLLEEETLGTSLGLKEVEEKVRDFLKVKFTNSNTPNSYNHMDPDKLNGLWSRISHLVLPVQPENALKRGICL
Compound `COc1ccc(C#Cc2ccc3c(c2)[C@]2(C(=O)N3)[C@H](C(=O)Nc3nc4ccccc4s3)[C@H]3C(=O)O[C@H](c4ccccc4)[C@H](c4ccccc4)N3[C@@H]2c2ccccc2OCCO)cc1` gave a composite z-score of 0.471.

`C=CCNC(=O)[C@@H]1[C@H]2C(=O)O[C@H](c3ccccc3)[C@H](c3ccccc3)N2[C@H](c2ccc(OCCO)cc2)[C@@]12C(=O)N(C(=O)OCCOC)c1ccc(C#CCCO)cc12` showed a composite z-score of 0.262.

`COCC(=C=CC[C@@H](O)c1cccc(OCCO)c1)CCO` showed a composite z-score of 0.69.

In turn, `COCCOC(=O)N1C(=O)[C@@]2(c3cc(C#CC4(O)CCCCCC4)ccc31)[C@H](C(=O)N1CCN(c3ncccn3)CC1)[C@H]1C(=O)O[C@H](c3ccccc3)[C@H](c3ccccc3)N1[C@@H]2c1ccccc1OCCO` showed a composite z-score of 0.334.

Turning to `[N-]=[N+]=Nc1ccccc1C[C@]1(C(=O)O)N=C(c2ccc(OCCCO)cc2)O[C@H]1c1ccccc1N=[N+]=[N-]`, the composite z-score was 1.5.

`NC(=O)NCC#Cc1ccc2c(c1)[C@]1(C(=O)N2)[C@H](C(=O)N2CCN(c3ncccn3)CC2)[C@H]2C(=O)O[C@H](c3ccccc3)[C@H](c3ccccc3)N2[C@@H]1c1ccc(OCCO)cc1` returned a composite z-score of 0.572.

On to `CN(C)C(=O)[C@@]1(Cc2ccccc2)COC(c2ccc(OCCCO)cc2)=N1`, for which the composite z-score was found to be 2.

`CCN(CC)c1ccc(N2CC=CC34O[C@@H]5C=CCCOC(=O)C5[C@H]3C(=O)N(CCO)[C@@H]4C2=O)cc1` (stereo partly specified): the composite z-score is -1.01.

Compound `C[C@@H]1ON(c2ccc(I)cc2)[C@H](c2ccc(OC(=O)OC(C)(C)C)cc2)[C@H]1C(=O)N1C(=O)OC[C@H]1Cc1ccccc1` yielded a composite z-score of 0.362.

Regarding `COc1cc(CO)cc(I)c1O[C@H]1C=C(C(=O)NCCO)C[C@@H](NCC2CCCCC2)[C@@H]1O`, the composite z-score was found to be 0.164.

Regarding `C=CCNC(=O)[C@@H]1[C@H]2C(=O)O[C@H](c3ccccc3)[C@H](c3ccccc3)N2[C@H](c2ccc(O)cc2)[C@@]12C(=O)Nc1ccc(C#CCC(C(=O)OC)C(=O)OC)cc12`, the composite z-score came to 0.411.

`CCOC(=O)C1=C[C@@H](c2ccccc2)N(S(=O)(=O)c2ccc(C)cc2)[C@H]1c1ccccc1`: the composite z-score is -0.109.

For the compound `[N-]=[N+]=NC[C@H](Cc1ccccc1)NC(=O)c1ccccc1`, the composite z-score stood at 0.363.

Take `COc1ccc(C(O)C2C=CC3C(=O)N(c4ccccc4)C(=O)C3N2Nc2ccccc2F)cc1` (stereo unspecified): the composite z-score was 0.982.

Compound `C#C[C@@H](CC)O[Si](C#CCCCC#N)(C(C)C)C(C)C` displayed a composite z-score of 0.372.

In turn, `CCCCCCCCCCC(O)C1C=CC2C(=O)N(C)C(=O)C2N1Nc1cc(OC)c(OC)c(OC)c1` (stereo unspecified) registered a composite z-score of -0.232.

On to `C=C[C@H](C)[C@H](OC(=O)Nc1ccc(OC)cc1)c1ccc(OCCO)cc1`, for which the composite z-score was -0.18.

With `COCCOC(=O)N1C(=O)[C@@]2(c3cc(C#CC4(O)CCCCCC4)ccc31)[C@H](c1ccc(OCCO)cc1)N1[C@H](c3ccccc3)[C@H](c3ccccc3)OC(=O)[C@H]1[C@@H]2C(=O)Nc1nc2ccccc2s1`, the composite z-score came out at 1.

As for `O=c1cccc(-c2ccco2)o1`, the composite z-score was 0.18.

As for `CN(C)C(=O)[C@@]1(Cc2ccccc2N=[N+]=[N-])N=C(c2ccc(OCCCO)cc2)O[C@H]1c1ccccc1`, the composite z-score turned out to be 1.32.

`CC(C)[C@H]1NC(=O)[C@@]23C(=O)N[C@@H](Cc4ccccc4)C2[C@H](C)[C@@]2(C)O[C@H]2C3/C=C/CCC/C=C/CNC(=O)[C@H](Cc2ccccc2)NC1=O` (stereo partly specified) yielded a composite z-score of -0.148.

In turn, `C=CCC(OC(C)=O)[C@@H]1[C@@H](N(Cc2cc3ccccc3o2)C(=O)c2ccc(-c3ccccc3)cc2)c2cc(OCCCO)ccc2N1C(=O)Cc1ccc(OC)cc1` (stereo partly specified) registered a composite z-score of -0.195.

Compound `[N-]=[N+]=NCc1ccccc1[C@H]1OC(c2ccc(OCCCO)cc2)=N[C@@]1(CCS(=O)(=O)c1ccccc1)C(=O)NCc1ccccc1` displayed a composite z-score of 0.804.

`CC(=O)n1cc(C(O)C2C=CC3C(=O)N(c4ccccc4)C(=O)C3N2Nc2ccc(C(C)C)cc2)c2ccccc21` (stereo unspecified) came in with a composite z-score of 1.68.

In turn, `C=C(COC)C(=O)CC[C@H](OC(C)=O)c1ccc(OCCO)cc1` showed a composite z-score of 3.4.

As for `Cc1ccccc1C(O)C1C=CC2C(=O)NC(=O)C2N1Nc1ccc(Cl)cc1Cl` (stereo unspecified), the composite z-score was 1.56.

For another assay, the target named is Alpha-bungarotoxin (Bungarus multicinctus) (UniProt P60615). In words: compounds binding labelled alpha-BTX control protein – biochemical, small-molecule microarray, Alexa647 label, 635/667 nm fluorescence, artefact control for SMM control protein annotation, profiling panel (AID 1117). The note with it: alpha-BTX-A647 binding fluorescence, higher = more signal.
Alpha-bungarotoxin (Bungarus multicinctus), sequence (P60615 whole entry, looked up): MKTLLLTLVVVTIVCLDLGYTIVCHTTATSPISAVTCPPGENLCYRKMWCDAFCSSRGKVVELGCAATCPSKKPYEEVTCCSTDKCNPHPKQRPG
The compound `CCOC(=O)C1=CCC(c2ccco2)N(S(=O)(=O)c2ccc(C)cc2)C1` (stereo unspecified) returned a composite z-score of 0.818.

Turning to `COCCOC(=O)N1C(=O)[C@@]2(c3cc(C#CCC(C(=O)OC)C(=O)OC)ccc31)[C@H](C(=O)NC[C@H](O)c1ccccc1)[C@H]1C(=O)O[C@H](c3ccccc3)[C@H](c3ccccc3)N1[C@@H]2c1ccc(OCCO)cc1`, the composite z-score stood at 0.973.

`CCCNC(=O)[C@@]1(Sc2ccc(C)cc2)CC(=O)N(C(C)C)[C@@H]1c1ccc(CO)cc1I` returned a composite z-score of -0.432.

In the case of `COC(=O)[C@@]1(Cc2ccc(F)cc2)[C@H]2c3cc(C(=O)N4CCCC4)n(C)c3C[C@H]2CN1C(=O)c1ccccc1`, the composite z-score was 0.121.

On to `O=C1O[C@H](c2ccccc2)[C@H](c2ccccc2)N2[C@H]1[C@@H](C(=O)N1CCCCCCC1)[C@]1(C(=O)Nc3ccc(C#CC4(O)CCCCCC4)cc31)[C@H]2c1ccc(O)cc1`, for which the composite z-score came out at 2.28.

`O=C1O[C@H](c2ccccc2)[C@H](c2ccccc2)N2[C@H]1[C@@H](C(=O)O)[C@]1(C(=O)Nc3ccc(C#CC4(O)CCCCCC4)cc31)[C@H]2c1ccc(O)cc1` gave a composite z-score of -0.0118.

`COCCOC(=O)N1C(=O)[C@@]2(c3ccccc31)[C@H](c1ccccc1OCCO)N1[C@H](c3ccccc3)[C@H](c3ccccc3)OC(=O)[C@H]1[C@@H]2C(N)=O` registered a composite z-score of 1.14.

In turn, `NC(=O)[C@@H]1[C@H]2C(=O)O[C@H](c3ccccc3)[C@H](c3ccccc3)N2[C@H](c2ccc(OCCO)cc2)[C@@]12C(=O)Nc1ccc(C#CCCO)cc12` showed a composite z-score of 1.13.

Turning to `Cc1cccc([C@H]2C[C@H]3C(Br)=C[C@@H]2C(=O)[C@]32CO2)c1`, the composite z-score is 0.106.

Take `COc1ccc(C#Cc2ccc3c(c2)[C@]2(C(=O)N3)[C@H](C(=O)Nc3nc4ccccc4s3)[C@H]3C(=O)O[C@H](c4ccccc4)[C@H](c4ccccc4)N3[C@@H]2c2ccccc2OCCO)cc1`: the composite z-score worked out at 1.02.

`C=CCNC(=O)[C@@H]1[C@H]2C(=O)O[C@H](c3ccccc3)[C@H](c3ccccc3)N2[C@H](c2ccc(OCCO)cc2)[C@@]12C(=O)N(C(=O)OCCOC)c1ccc(C#CCCO)cc12` displayed a composite z-score of 1.35.

`COCC(=C=CC[C@@H](O)c1cccc(OCCO)c1)CCO` gave a composite z-score of 1.73.

As to `COCCOC(=O)N1C(=O)[C@@]2(c3cc(C#CC4(O)CCCCCC4)ccc31)[C@H](C(=O)N1CCN(c3ncccn3)CC1)[C@H]1C(=O)O[C@H](c3ccccc3)[C@H](c3ccccc3)N1[C@@H]2c1ccccc1OCCO`, the composite z-score worked out at 0.684.

Compound `[N-]=[N+]=Nc1ccccc1C[C@]1(C(=O)O)N=C(c2ccc(OCCCO)cc2)O[C@H]1c1ccccc1N=[N+]=[N-]` displayed a composite z-score of 1.22.

Regarding `NC(=O)NCC#Cc1ccc2c(c1)[C@]1(C(=O)N2)[C@H](C(=O)N2CCN(c3ncccn3)CC2)[C@H]2C(=O)O[C@H](c3ccccc3)[C@H](c3ccccc3)N2[C@@H]1c1ccc(OCCO)cc1`, the composite z-score is 1.42.

Turning to `CN(C)C(=O)[C@@]1(Cc2ccccc2)COC(c2ccc(OCCCO)cc2)=N1`, the composite z-score was -0.579.

Consider `CCN(CC)c1ccc(N2CC=CC34O[C@@H]5C=CCCOC(=O)C5[C@H]3C(=O)N(CCO)[C@@H]4C2=O)cc1` (stereo partly specified), for which the composite z-score was determined as 0.253.

As to `C[C@@H]1ON(c2ccc(I)cc2)[C@H](c2ccc(OC(=O)OC(C)(C)C)cc2)[C@H]1C(=O)N1C(=O)OC[C@H]1Cc1ccccc1`, the composite z-score was 0.943.

As for `COc1cc(CO)cc(I)c1O[C@H]1C=C(C(=O)NCCO)C[C@@H](NCC2CCCCC2)[C@@H]1O`, the composite z-score was determined as 0.394.

`C=CCNC(=O)[C@@H]1[C@H]2C(=O)O[C@H](c3ccccc3)[C@H](c3ccccc3)N2[C@H](c2ccc(O)cc2)[C@@]12C(=O)Nc1ccc(C#CCC(C(=O)OC)C(=O)OC)cc12` registered a composite z-score of 0.388.

In turn, `CCOC(=O)C1=C[C@@H](c2ccccc2)N(S(=O)(=O)c2ccc(C)cc2)[C@H]1c1ccccc1` came in with a composite z-score of 0.291.

On to `[N-]=[N+]=NC[C@H](Cc1ccccc1)NC(=O)c1ccccc1`, for which the composite z-score is 0.0961.

For the compound `COc1ccc(C(O)C2C=CC3C(=O)N(c4ccccc4)C(=O)C3N2Nc2ccccc2F)cc1` (stereo unspecified), the composite z-score was 1.01.

`C#C[C@@H](CC)O[Si](C#CCCCC#N)(C(C)C)C(C)C` displayed a composite z-score of -0.275.

Compound `CCCCCCCCCCC(O)C1C=CC2C(=O)N(C)C(=O)C2N1Nc1cc(OC)c(OC)c(OC)c1` (stereo unspecified) returned a composite z-score of 0.229.

In turn, `C=C[C@H](C)[C@H](OC(=O)Nc1ccc(OC)cc1)c1ccc(OCCO)cc1` yielded a composite z-score of -1.79.

The compound `COCCOC(=O)N1C(=O)[C@@]2(c3cc(C#CC4(O)CCCCCC4)ccc31)[C@H](c1ccc(OCCO)cc1)N1[C@H](c3ccccc3)[C@H](c3ccccc3)OC(=O)[C@H]1[C@@H]2C(=O)Nc1nc2ccccc2s1` returned a composite z-score of 0.968.

Compound `O=c1cccc(-c2ccco2)o1` came in with a composite z-score of 0.738.

With `CN(C)C(=O)[C@@]1(Cc2ccccc2N=[N+]=[N-])N=C(c2ccc(OCCCO)cc2)O[C@H]1c1ccccc1`, the composite z-score is 2.17.

For `CC(C)[C@H]1NC(=O)[C@@]23C(=O)N[C@@H](Cc4ccccc4)C2[C@H](C)[C@@]2(C)O[C@H]2C3/C=C/CCC/C=C/CNC(=O)[C@H](Cc2ccccc2)NC1=O` (stereo partly specified), the composite z-score is -0.498.

Regarding `C=CCC(OC(C)=O)[C@@H]1[C@@H](N(Cc2cc3ccccc3o2)C(=O)c2ccc(-c3ccccc3)cc2)c2cc(OCCCO)ccc2N1C(=O)Cc1ccc(OC)cc1` (stereo partly specified), the composite z-score was -0.17.

For the compound `[N-]=[N+]=NCc1ccccc1[C@H]1OC(c2ccc(OCCCO)cc2)=N[C@@]1(CCS(=O)(=O)c1ccccc1)C(=O)NCc1ccccc1`, the composite z-score is 2.15.

Consider `CC(=O)n1cc(C(O)C2C=CC3C(=O)N(c4ccccc4)C(=O)C3N2Nc2ccc(C(C)C)cc2)c2ccccc21` (stereo unspecified), for which the composite z-score turned out to be 1.6.

As to `C=C(COC)C(=O)CC[C@H](OC(C)=O)c1ccc(OCCO)cc1`, the composite z-score was 0.915.

As for `Cc1ccccc1C(O)C1C=CC2C(=O)NC(=O)C2N1Nc1ccc(Cl)cc1Cl` (stereo unspecified), the composite z-score stood at 0.0072.

The record behind these values is PubChem BioAssay.
